PubChem BioAssay (NCATS)
Inconclusive results are not listed. Calls of active or inactive are those of the source. The call rests on the fitted dose curve; in most records, active means well fitted inhibition curve with a large enough effect; inconclusive means small, poorly fitted or top-dose-only effect; inactive means flat fitted curve, though single readings scatter.

These compounds were tested against Calcium and integrin-binding protein 1 (Homo sapiens) (UniProt Q99828) (assay: Primary qHTS for Identification of Calcium Integrin Binding Protein 1 (CIB1) Competitor (AID 1508620;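 further: GST tagged CIB1 binding a fluorescein labelled alphaIIb integrin peptide tracer; top concentration of the series differs between compounds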)). Conditions: CIB1-GST / FITC-alphaIIb peptide fluorescence polarization; series mostly up to 114 µM; activity change, negative = inhibition: at the top concentration.
How it was run: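 CIB1-GST (1 uM final) and compound incubated 15 min at room temperature before adding FITC-alphaIIb peptide tracer (100 nM final). Competition for binding read by fluorescence polarization (ex 480, em 540) after another 15 min at room temperature.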
On the % scale 0 is the no-effect control and ±100 the full control effect.

Sequence of Calcium and integrin-binding protein 1 (Homo sapiens) (Q99828 whole entry, looked up): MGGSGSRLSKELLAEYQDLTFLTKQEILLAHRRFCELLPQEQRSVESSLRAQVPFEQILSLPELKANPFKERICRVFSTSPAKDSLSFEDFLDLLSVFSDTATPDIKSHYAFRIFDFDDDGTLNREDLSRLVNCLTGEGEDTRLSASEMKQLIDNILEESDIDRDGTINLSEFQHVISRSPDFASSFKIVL

SMILES	activity change, negative = inhibition
CC1=CC2/C=C(\C)CCC3OC(C)(C)OC3CCC(=O)C23C(=O)NC(CC(C)C)C3C1C (stereo unspecified)	2.58% [at 57.7 µM] (inactive)
C/C=C(\C)C(=O)OC1C(C)C2(O)C(C=C(CO)CC3(O)C(=O)C(C)=CC32)C2C(C)(C)C12OC(C)=O (stereo unspecified)	2.32% [at 57.7 µM] (inactive)
CCCCCCCOc1cc2c(cc1/C(C)=C/c1ccc(C(=O)O)cc1)C(C)(C)CCS2(=O)=O	17.6% (inactive)
COc1c2c(c(C)c3c1C(=O)OC3)O[C@@]1(C)C[C@@H](OC(C)=O)[C@]34O[C@](OC)(CC[C@]3(C)[C@H]1C2)OC4(C)C	4.59% [at 57.7 µM] (inactive)
FC(F)(F)c1ccc(CNc2ccc(Cc3c[nH]c4ncc(Cl)cc34)cn2)cn1	-2.94% [at 57.7 µM] (inactive)
CC(=O)O[C@H]1[C@H](O)C[C@@]2(C)C(CC[C@]3(C)C2CC=C2C4CC(C)(C)CC[C@]4(C(=O)O)CC[C@]23C)C1(C)C (stereo partly specified)	-3.12% [at 57.7 µM] (inactive)
COc1ccc(CN2CCN(CCCSc3cc(C(C)(C)C)c(O)c(C(C)(C)C)c3)CC2)c(OC)c1OC	-0.336% [at 30.2 µM] (inactive)
Clc1ncoc1-c1c[nH]c2ccccc12	-0.863% (inactive)
CC(C)CCCCC(=O)N[C@@H](CO)C(=O)N[C@@H](CC(C)C)C(=O)[C@@]1(CO)CO1	-4.52% (inactive)
COC(=O)c1cc2c(C(F)(F)F)cc(-c3ccccc3)cc2n1O	-13.3% (inactive)
COC1=CC(=O)C=C(C)C12Oc1c(Cl)c(OC)cc(OC)c1C2=O (stereo unspecified)	-2.22% [at 57.7 µM] (inactive)
O=C(O)CCc1nccc2c1[nH]c1ccccc12	-3.9% (inactive)
CC1(C)CN(C(=O)c2ccc(-c3cccc4nc(NC(=O)C5CC5)nn34)cc2)C1	-10.5% (inactive)
COc1ccc(C[C@H]2COC(=O)[C@@H]2Cc2ccc(O[C@@H]3O[C@H](CO)[C@@H](O)[C@H](O)[C@H]3O)c(OC)c2)cc1OC	0.528% [at 57.7 µM] (inactive)
O=C1C[C@]23C=CCN4CCC5c6cc7c(cc6N1[C@@]5(CC2)C43)OCO7 (stereo partly specified)	-4.67% [at 57.7 µM] (inactive)
CNC(=O)c1cc(Oc2ccc(NC(=O)c3cccc(C(F)(F)F)c3)cc2)ccn1	4.8% (inactive)
